Experimental data: PubChem BioAssay (NCATS)
Results filed as inconclusive are left out. Active and inactive are the calls of the source. Unless noted, calls follow the shape of the dose curve; as a rule, active = well fitted curve in the direction sought with a large enough effect; inconclusive = small, poorly fitted or top-dose-only effect, or another doubt; inactive = no such curve, though single readings can be large; an effect the other way counts as inactive or inconclusive.

Columns and labels:
[1] = biological target: DNA repair nuclease/redox regulator APEX1 (Homo sapiens) (UniProt P27695); assay: qHTS Validation Assay for Inhibitors of the Human Apurinic/apyrimidinic Endonuclease 1 (APE1) (AID 1705;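 also: TAMRA fluorescence gain over two minutes as APE1 cuts a quenched THF abasic duplex; series mostly up to about 57 µM; % is scaled to controls: 0 for no effect and ±100 for the full control effect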)
Summary of the method: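 Endonuclease activity of human APE1 is followed as dequenching when the enzyme incises a tetrahydrofuran abasic site in a short duplex labelled 5'-TAMRA/3'-BHQ-2 (50 nM final), after 15 min enzyme–compound preincubation at room temperature.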

[2] = Counterscreen for APE1 Inhibitors: Fluorescent Dye Displacement Validation Assay (AID 1707);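 also: plate controls were ThO with dsDNA and no compound for no effect and ThO without dsDNA for full effect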
Summary of the method: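 Thiazole Orange displacement from dsDNA: 250 nM ThO with 50 nM TAMRA-labelled abasic-site (tetrahydrofuran) duplex in 50 mM Tris-HCl pH7.5, 50mM NaCl, 2 mM MgCl2, 0.01% Tween-20. Loss of endpoint fluorescence (ex 480 nm, em 540 nm) flags DNA binders.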

[3] = biological target: Endonuclease 4 (Escherichia coli (strain K12)) (UniProt P0A6C1); assay: Counterscreen for APE1 Inhibitors: qHTS Validation Assay for Inhibitors of Endonuclease IV (AID 1708); also: % is scaled to controls: 0 for no effect and ±100 for the full control effect
Summary of the method: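 2 nM enzyme was preincubated with compounds for 15 min at room temperature in 50 mM Tris-HCl pH 7.5, 50 mM NaCl, 2 mM MgCl2, 1 mM DTT, 0.01% Tween-20. 50 nM THF-abasic TAMRA/BHQ-2 duplex substrate started the reaction.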

[4] = qHTS for differential inhibitors of proliferation of Plasmodium falciparum line GB4 (AID 1816); settings: Potency: Plasmodium falciparum GB4 proliferation inhibition;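 also: parasite growth measured after 72 h incubation; 0% = vehicle DMSO and -100% = reference inhibitor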
[5] = qHTS for differential inhibitors of proliferation of Plasmodium falciparum line 3D7 (AID 1876);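 also: parasite growth measured after three days of culture; 0% = vehicle wells and -100% = reference inhibitor wells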
[6] = qHTS for differential inhibitors of proliferation of Plasmodium falciparum line D10 (AID 1877);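 also: parasites grown with compound for 72 h before DNA staining; plate controls were vehicle wells for no effect and reference inhibitor wells for full effect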
[7] = qHTS for differential inhibitors of proliferation of Plasmodium falciparum line W2 (AID 1883); settings: Potency: Plasmodium falciparum W2 proliferation inhibition;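 also: parasites grown with compound for 72 h before lysis and staining; 0% = vehicle wells and -100% = control inhibitor wells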
[8] = qHTS for differential inhibitors of proliferation of Plasmodium falciparum line HB3 (AID 1886); settings: Potency: Plasmodium falciparum HB3 proliferation inhibition;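 also: parasites grown with compound for 72 h before SYBR Green readout; plate controls were vehicle for no effect and reference inhibitor for full effect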
[9] = qHTS Assay for Modulators of Human Peripheral Myelin Protein 22 (PMP22) Expression/Activity (AID 1967; active = well fitted curve in the direction sought with a large enough effect in the signal ratio; the % refers to the signal ratio;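 also: 0% = untreated cells and 100% end not stated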)
Summary of the method: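 Quantitative HTS in a mouse Schwann cell line expressing dual click beetle luciferases: Pmp22 promoter (green) and control EF-alpha promoter (red). After 24h treatment, corrected green/red signal ratio gave %Activity relative to untreated cells.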

[10] = biological target: Ferritin light chain (Equus caballus) (UniProt P02791); assay: qHTS Validation Assay for Identification of Novel General Anesthetics (AID 2323); also: series mostly up to about 77 µM; % is scaled to controls: 0 for no effect and ±100 for the full control effect
Summary of the method: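 Apoferritin from horse spleen (10 uM) was mixed with 1-aminoanthracene at 50% saturation in PBS, then compounds were added. After 10 min at room temperature, fluorescence was read (ex 380 nm, em 535 nm) and normalized to free-probe and complex controls.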

[11] = biological target: ATP-dependent DNA helicase Q1 (Homo sapiens) (UniProt P46063); assay: qHTS Validation Assay for Inhibitors of RecQ-Like Dna Helicase 1 (RECQ1) (AID 2353);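 also: plate controls were DMSO vehicle for no effect and enzyme-free control for full effect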
Summary of the method: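 50 nM RECQ1T1 preincubated 15 min with compound in Tris pH 8.0 buffer with MgCl2, DTT, Tween-20 and 2.5 ug/ml poly(dI-dC); started with 200 nM TAMRA/BHQ-2 forked duplex and 2 mM ATP. Unwinding read as fluorescence (525/598 nm), two reads 2 h apart.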

[12] = Validation screen for small molecules that induce DNA re-replication in MCF 10A normal breast cells (AID 463097); also: 0% is about no effect; nearly all actives have a fitted effect of over 60% in size
Summary of the method: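 DNA re-replication was detected as a rise in nuclei with elevated Hoechst fluorescence after a 48 hr compound exposure of MCF 10A cells at 37 C.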

[13] = Quantitative high throughput screen for delayed death inhibitors of the malarial parasite plastid, 96 hour incubation (AID 488745); also: series mostly up to about 29 µM; % is scaled to controls: 0 for no effect and ±100 for the full control effect; nearly all actives have a fitted effect of over 70% in size
Summary of the method: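 P. falciparum carrying an integrated firefly luciferase reporter, grown in erythrocytes (2% hematocrit, 0.1% parasitemia final) in RPMI 1640/0.5% Albumax, was exposed to compound for 96 h (two generations) at 37 C, 5% CO2. Luminescence decrease indicated growth inhibition.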

[14] = Quantitative high throughput screen for delayed death inhibitors of the malarial parasite plastid, 48 hour incubation (AID 488752); also: % is scaled to controls: 0 for no effect and ±100 for the full control effect; nearly all actives have a fitted effect of over 65% in size
Summary of the method: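 Erythrocytes infected with P. falciparum carrying an integrated firefly luciferase reporter (2% hematocrit, 0.1% parasitemia final) were exposed to compounds in RPMI 1640/0.5% Albumax for 48 h at 37 C, 5% CO2. Growth inhibition was scored as reduced luminescence.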

[15] = biological target: M-phase phosphoprotein 8 (Homo sapiens) (UniProt Q99549); assay: qHTS Validation Assay for Inhibitors for MPP8 Chromodomain Interactions with Methylated Histone Tails (AID 488949);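 also: AlphaScreen signal from MPP8 chromodomain bound to biotinylated H3K9me3 peptide; top concentration of the series differs between compounds; % is scaled to controls: 0 for no effect and ±100 for the full control effect; nearly all actives have a fitted effect of over 55% in size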
Summary of the method: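 Disruption of the preformed MPP8–trimethyl-H3K9 peptide complex (both 50 nM, 30 min, RT) is measured after 30 min compound exposure, using AlphaScreen proximity beads; aurintricarboxylic acid titration serves as plate control.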

[16] = biological target: Transient receptor potential cation channel subfamily V member 1 (Homo sapiens) (UniProt Q8NER1); assay: HTS Assay for Compounds that Act as Enhancers of the Vanilloid Receptor 1 (AID 488979); also: 0% is about no effect
Summary of the method: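 TRPV1-expressing cells loaded with Fluo-8 calcium dye; compounds added and calcium influx read kinetically for 3 min (agonist phase), then capsaicin at EC20 added and read 2 min more for enhancement. Fluorescence ex 480/em 520 nm.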

[17] = biological target: Thyrotropin receptor (Homo sapiens) (UniProt P16473); assay: qHTS Assay for Antagonists of the Thyroid Stimulating Hormone Receptor (AID 488980); also: series mostly up to about 58 µM; 0% is about no effect
Summary of the method: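 Cells expressing human TSHR (HEK293) are dispensed in HBSS/HEPES containing 70 uM RO 20-1724, compound is added, then TSH at EC80 (4 nM final). Antibody in lysis buffer follows, 30 minutes at room temperature before HTRF detection.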

[18] = biological target: Thyrotropin-releasing hormone receptor (Homo sapiens) (UniProt P34981); assay: qHTS for Small Molecule Agonists and Allosteric Enhancers of Human TRH Receptor: Validation Screen for Agonists (AID 493127;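 active = calcium activation more than 3 SD above the typical response in the agonist read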;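 also: intracellular calcium rise by fluo-8 fluorescence before TRH EC20 addition; 0% is about no effect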); settings: TRH receptor agonist cell assay; at 2 µM; stronger effect = higher value
Summary of the method: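 TRHR-expressing cells were plated overnight in serum-containing medium, then loaded with fluo-8 calcium dye at room temperature for 30 min–1.5 h. After a 10 s baseline, compound was pin-transferred and calcium fluorescence (ex 480/em 530) read kinetically for agonist response.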

[19] = biological target: Galactokinase (Homo sapiens) (UniProt P51570); assay: qHTS Validation Assay for Inhibitors of Human Galactokinase (GALK) (AID 493189); also: 0% is about no effect
Summary of the method: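 Compounds were pin-transferred into ATP buffer, then GALK-galactose mix was added (final 5 nM enzyme, 100 uM galactose, 35 uM ATP). After 1 h at room temperature, remaining ATP was measured luminescently.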

[20] = Validation screen for small molecules that induce DNA re-replication in SW480 colon adenocarcinoma cells (AID 504364); also: 0% is about no effect
Summary of the method: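 SW480 cells seeded at 250 per well were exposed to compound or DMSO for 48 hr at 37 C, 5% CO2, then stained with Hoechst for 40 min. DNA content per nucleus was imaged (405 nm ex, 500-530 nm em).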

[21] = biological target: DNA dC->dU-editing enzyme APOBEC-3G (Homo sapiens) (UniProt Q9HC16); assay: qHTS for inhibitors of Vif-A3G interactions: Validation (AID 588379); also: 0% is about no effect
Summary of the method: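 HeLa cells stably expressing Vif and A3G-eYFP, 700 cells/well, incubated overnight at 37 deg C, then exposed to compound overnight at 37 deg C. Inhibition of Vif-mediated degradation read as increased yellow fluorescence (Ex 488/Em 500-530) by laser-scanning cytometry.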

[22] = test system: Zika virus NS2B-NS3 protease; assay: Primary screen GU AMC qHTS for Zika virus inhibitors (AID 1347154);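 also: 0% = no-inhibitor control and -100% = no-enzyme control; nearly all actives have a fitted effect of over 70% in size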
Summary of the method: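 Unlinked Zika NS2B hydrophilic domain/NS3 protease domain noncovalent complex (25 nM final) in 10 mM Tris-HCl pH 8.0, 0.01% Tween 20, with AMC peptide substrate. Fluorescence (ex 340, em 450 nm) change over 15 min, room temperature; percent inhibition fitted to 4-parameter Hill equation.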

[23] = Primary qHTS for small molecule stabilizers of the endoplasmic reticulum resident proteome: Secreted ER Calcium Modulated Protein (SERCaMP) assay (AID 1508630); also: % is scaled to controls: 0 for no effect and ±100 for the full control effect
Summary of the method: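 GLuc-SERCaMP-expressing SH-SY5Y cells, pretreated 16 h with compound, are challenged with thapsigargin to empty ER calcium stores; after 4 h, coelenterazine is added directly to the medium and luminescence is imaged.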

Sequence of M-phase phosphoprotein 8 (Homo sapiens) (Q99549 whole entry, looked up): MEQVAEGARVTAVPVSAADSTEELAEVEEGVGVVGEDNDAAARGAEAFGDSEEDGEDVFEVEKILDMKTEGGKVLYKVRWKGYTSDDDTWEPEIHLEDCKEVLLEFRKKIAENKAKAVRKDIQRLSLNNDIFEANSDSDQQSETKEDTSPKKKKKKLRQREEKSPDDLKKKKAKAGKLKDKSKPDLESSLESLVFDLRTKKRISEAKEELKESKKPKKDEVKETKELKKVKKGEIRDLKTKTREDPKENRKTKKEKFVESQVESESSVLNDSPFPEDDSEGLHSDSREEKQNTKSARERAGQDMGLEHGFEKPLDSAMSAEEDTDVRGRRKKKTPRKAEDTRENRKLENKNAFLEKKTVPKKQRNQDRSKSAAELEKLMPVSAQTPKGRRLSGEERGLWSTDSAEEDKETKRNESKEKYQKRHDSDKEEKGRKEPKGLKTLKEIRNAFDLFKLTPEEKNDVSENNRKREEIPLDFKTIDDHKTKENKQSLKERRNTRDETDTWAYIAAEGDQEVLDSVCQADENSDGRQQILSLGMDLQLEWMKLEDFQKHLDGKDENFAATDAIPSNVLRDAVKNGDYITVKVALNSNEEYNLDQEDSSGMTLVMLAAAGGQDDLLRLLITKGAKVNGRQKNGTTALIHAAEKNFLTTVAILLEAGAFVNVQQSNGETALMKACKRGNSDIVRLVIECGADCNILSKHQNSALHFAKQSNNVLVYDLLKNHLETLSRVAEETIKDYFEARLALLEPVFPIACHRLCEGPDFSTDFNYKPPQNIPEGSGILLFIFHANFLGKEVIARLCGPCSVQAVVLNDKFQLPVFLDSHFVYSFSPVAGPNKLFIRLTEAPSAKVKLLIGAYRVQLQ
Sequence of DNA repair nuclease/redox regulator APEX1 (Homo sapiens) (P27695 whole entry, looked up): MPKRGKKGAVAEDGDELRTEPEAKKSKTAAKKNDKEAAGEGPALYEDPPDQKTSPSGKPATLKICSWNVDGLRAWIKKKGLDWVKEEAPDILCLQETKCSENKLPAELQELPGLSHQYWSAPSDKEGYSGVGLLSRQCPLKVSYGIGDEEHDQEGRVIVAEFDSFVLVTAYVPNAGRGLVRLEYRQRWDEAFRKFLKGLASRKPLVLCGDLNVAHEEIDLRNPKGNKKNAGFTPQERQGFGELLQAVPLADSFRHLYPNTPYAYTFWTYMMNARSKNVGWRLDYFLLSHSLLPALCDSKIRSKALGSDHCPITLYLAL
Sequence of ATP-dependent DNA helicase Q1 (Homo sapiens) (P46063 whole entry, looked up): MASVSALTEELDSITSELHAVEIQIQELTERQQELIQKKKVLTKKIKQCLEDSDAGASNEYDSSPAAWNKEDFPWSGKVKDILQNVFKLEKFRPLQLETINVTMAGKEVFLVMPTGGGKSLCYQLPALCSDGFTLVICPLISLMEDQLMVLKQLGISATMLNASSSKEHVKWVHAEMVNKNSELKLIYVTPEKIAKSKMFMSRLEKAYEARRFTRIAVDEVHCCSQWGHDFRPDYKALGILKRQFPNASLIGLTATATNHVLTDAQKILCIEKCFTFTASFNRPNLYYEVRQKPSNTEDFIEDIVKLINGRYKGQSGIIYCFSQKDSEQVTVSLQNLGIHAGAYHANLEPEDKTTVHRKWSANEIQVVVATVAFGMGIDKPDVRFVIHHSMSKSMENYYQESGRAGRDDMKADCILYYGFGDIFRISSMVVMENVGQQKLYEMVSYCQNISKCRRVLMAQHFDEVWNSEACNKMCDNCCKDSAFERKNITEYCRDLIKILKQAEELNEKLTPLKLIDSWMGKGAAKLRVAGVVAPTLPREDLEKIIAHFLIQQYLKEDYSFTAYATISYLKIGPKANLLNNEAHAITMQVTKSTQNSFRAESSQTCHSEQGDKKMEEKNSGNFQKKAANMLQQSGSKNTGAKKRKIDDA
Sequence of Ferritin light chain (Equus caballus) (P02791 2-175 limits assumed): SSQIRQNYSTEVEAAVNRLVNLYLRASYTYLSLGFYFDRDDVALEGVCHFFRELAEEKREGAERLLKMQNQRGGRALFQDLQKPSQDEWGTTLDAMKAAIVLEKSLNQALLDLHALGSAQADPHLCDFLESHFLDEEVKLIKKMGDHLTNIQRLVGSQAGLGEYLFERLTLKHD
Sequence of DNA dC->dU-editing enzyme APOBEC-3G (Homo sapiens) (Q9HC16 whole entry, looked up): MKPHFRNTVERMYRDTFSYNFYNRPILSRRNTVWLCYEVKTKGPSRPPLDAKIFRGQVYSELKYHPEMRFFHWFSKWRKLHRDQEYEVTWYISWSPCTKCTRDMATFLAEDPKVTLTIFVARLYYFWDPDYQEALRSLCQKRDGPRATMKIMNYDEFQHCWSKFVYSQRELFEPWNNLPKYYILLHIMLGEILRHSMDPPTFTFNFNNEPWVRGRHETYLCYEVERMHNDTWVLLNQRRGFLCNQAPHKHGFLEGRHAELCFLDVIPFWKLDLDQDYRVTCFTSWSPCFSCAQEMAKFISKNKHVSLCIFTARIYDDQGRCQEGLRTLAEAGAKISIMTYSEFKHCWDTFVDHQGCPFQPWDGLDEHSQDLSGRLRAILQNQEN
Sequence of Galactokinase (Homo sapiens) (P51570 whole entry, looked up): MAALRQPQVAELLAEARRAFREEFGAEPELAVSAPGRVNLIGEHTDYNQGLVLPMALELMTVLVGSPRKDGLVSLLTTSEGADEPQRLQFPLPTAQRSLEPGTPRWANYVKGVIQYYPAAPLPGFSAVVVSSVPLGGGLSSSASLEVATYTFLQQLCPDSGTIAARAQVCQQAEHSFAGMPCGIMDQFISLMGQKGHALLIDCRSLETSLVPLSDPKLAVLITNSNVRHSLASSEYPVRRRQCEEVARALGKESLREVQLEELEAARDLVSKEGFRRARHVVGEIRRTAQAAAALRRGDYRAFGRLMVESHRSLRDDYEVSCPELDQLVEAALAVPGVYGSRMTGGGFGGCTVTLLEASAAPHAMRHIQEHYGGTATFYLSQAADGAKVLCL
Sequence of Transient receptor potential cation channel subfamily V member 1 (Homo sapiens) (Q8NER1 whole entry, looked up): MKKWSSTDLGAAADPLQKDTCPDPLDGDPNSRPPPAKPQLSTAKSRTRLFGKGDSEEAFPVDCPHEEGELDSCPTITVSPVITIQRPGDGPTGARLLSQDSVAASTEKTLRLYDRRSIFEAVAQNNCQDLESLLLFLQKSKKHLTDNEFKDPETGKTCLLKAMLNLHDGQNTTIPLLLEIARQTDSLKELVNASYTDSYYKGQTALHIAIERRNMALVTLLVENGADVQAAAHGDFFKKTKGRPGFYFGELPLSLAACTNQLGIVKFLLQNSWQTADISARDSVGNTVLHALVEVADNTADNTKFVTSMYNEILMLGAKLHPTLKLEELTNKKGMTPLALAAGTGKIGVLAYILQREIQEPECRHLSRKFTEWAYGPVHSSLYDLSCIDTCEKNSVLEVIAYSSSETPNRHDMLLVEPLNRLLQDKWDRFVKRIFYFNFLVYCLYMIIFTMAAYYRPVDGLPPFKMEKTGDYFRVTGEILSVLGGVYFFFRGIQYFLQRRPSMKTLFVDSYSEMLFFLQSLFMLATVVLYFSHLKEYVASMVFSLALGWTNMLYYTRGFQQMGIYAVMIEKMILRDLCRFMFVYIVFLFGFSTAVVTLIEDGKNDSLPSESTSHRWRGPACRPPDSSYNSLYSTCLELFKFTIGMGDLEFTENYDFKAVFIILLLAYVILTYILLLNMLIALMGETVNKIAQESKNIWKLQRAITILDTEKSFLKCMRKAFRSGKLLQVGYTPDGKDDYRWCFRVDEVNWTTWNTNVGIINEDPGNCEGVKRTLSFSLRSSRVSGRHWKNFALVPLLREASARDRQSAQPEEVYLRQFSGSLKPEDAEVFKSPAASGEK
Sequence of Thyrotropin receptor (Homo sapiens) (P16473 whole entry, looked up): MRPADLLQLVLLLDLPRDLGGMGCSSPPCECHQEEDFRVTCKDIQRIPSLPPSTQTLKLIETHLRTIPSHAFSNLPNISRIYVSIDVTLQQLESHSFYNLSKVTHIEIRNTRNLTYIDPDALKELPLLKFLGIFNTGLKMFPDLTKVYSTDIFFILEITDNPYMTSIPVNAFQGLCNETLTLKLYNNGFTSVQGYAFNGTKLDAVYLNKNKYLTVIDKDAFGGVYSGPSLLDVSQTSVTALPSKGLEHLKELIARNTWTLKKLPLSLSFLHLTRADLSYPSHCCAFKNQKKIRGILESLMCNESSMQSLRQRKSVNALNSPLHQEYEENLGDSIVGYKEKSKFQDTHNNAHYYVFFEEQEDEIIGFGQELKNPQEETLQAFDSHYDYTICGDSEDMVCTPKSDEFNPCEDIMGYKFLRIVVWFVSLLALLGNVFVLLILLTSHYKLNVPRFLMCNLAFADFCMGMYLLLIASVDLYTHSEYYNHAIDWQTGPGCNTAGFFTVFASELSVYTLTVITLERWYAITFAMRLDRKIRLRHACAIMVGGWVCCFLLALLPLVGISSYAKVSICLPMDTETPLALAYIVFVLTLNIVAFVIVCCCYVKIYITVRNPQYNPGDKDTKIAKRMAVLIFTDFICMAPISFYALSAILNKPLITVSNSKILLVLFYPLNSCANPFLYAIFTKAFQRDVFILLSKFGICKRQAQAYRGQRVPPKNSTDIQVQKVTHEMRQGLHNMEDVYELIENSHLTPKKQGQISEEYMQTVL
Sequence of Thyrotropin-releasing hormone receptor (Homo sapiens) (P34981 whole entry, looked up): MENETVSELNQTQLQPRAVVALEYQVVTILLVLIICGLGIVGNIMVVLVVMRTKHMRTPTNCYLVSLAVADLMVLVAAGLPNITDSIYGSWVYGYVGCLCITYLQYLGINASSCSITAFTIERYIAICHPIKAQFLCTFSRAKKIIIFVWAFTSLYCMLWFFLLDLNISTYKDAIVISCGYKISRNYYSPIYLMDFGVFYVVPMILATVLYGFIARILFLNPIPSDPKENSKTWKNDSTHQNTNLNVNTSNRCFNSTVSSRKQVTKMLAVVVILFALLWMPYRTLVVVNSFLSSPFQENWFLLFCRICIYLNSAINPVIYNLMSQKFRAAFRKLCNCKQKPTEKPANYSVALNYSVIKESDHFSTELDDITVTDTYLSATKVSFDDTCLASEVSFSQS

O=C(O)c1cc(=O)c2ccc(Cl)cc2[nH]1
inactive: Potency [1] | Potency [2] | Potency [3] | Potency [4] | Potency [5] | Potency [6] | Potency [7] | Potency [8] | outcome [9] | outcome [10] | Potency [11] | Potency [12] | Potency [13] | Potency [14] | Potency [15] | outcome [16] | outcome [17] | activation [18] 1.31% | outcome [19] | outcome [20] | Potency [21] | Potency [22] | Potency [23]
